Compound activity: PubChem, National Center for Advancing Translational Sciences (NCATS)
Compounds with a hit are over-represented: about 0.9% of the library has one in this group of screens.
gsp agonist: gsp mutant agonism; gsp mutant cells, cAMP HTRF, 30 min; Potency, µM (highest dose often 76.9 µM), inactives show at the top dose activation (cAMP increase), usual class: activators; 0.13% of 340,000 active; AID 624287; active = well fitted activation curve with a large enough effect; inconclusive = small, poorly fitted or top-dose-only effect, or another doubt; inactive = no such curve, though single readings can be large or run the other way; cell line not stated here;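 note: phosphodiesterase inhibitor Ro 20-1724 added with compounds to block cAMP breakdown; potency is the fitted concentration of half-maximal effect; nearly all actives have a fitted effect of over 60% in size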
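Cells in DMEM/10% FBS with G418 were pretreated with compounds in DMSO plus […] (300 uM stock) for 30 min at 37C. cAMP was measured by HTRF (cAMP-d2 plus anti-cAMP antibody-K) after 30 min at room temperature.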
RXFP1 antag: RXFP1 (human) relaxin receptor antagonism. 0.59% of 350,000 active. HEK293-RXFP1, relaxin-stimulated cAMP HTRF, 30 min; hits give low values. activity change, negative = inhibition, % at 57.5 µM;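 active = activity change of -60% or lower, but not beyond a set lower limit; inconclusive = change between -60% and -40%, or beyond the set limit; inactive = change above -40%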; note: % is set by controls: 0 for no effect and ±100 for the full control effect
Target sequence (Q9HBX9 whole entry, looked up): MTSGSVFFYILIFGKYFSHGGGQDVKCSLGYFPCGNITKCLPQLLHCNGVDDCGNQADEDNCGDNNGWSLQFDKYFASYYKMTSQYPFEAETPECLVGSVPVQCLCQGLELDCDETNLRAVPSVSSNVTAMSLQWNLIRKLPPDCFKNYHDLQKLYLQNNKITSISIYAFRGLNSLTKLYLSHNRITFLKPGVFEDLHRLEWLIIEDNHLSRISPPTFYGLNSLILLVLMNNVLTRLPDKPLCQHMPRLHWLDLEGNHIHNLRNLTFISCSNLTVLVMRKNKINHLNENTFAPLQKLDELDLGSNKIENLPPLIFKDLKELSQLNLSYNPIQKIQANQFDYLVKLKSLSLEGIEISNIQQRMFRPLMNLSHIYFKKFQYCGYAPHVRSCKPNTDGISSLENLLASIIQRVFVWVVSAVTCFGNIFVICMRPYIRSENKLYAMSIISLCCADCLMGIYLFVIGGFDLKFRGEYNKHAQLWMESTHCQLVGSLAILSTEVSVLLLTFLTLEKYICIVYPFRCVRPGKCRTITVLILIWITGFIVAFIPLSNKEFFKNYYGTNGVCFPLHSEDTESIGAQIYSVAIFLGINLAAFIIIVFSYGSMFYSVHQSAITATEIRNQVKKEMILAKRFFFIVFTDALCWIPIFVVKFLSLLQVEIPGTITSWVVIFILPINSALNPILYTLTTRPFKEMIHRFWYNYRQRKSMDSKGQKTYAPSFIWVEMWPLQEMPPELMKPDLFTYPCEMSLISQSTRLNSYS
gsp antagonist: antagonists of gsp mutant (McCune-Albright syndrome); Potency, µM (titrated, usually from 76.9 µM), without a hit: at the top dose activity change, negative = inhibition, most hits filed as inhibitors; 0.4% of 340,000 active; gsp-mutant cells, cAMP HTRF, 30 min; calls by dose curve; cell line not stated here;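 note: intracellular cAMP measured with PDE inhibitor Ro 20-1724 present during compound exposure; potency is the fitted concentration of half-maximal effect; % is set by controls: 0 for no effect and ±100 for the full control effect; nearly all actives have a fitted effect of over 65% in size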
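HTRF cAMP measurement after 30 min RT detection following 30 min, 37C compound treatment alongside […] (added as 300 uM solution) in G418-selected cells seeded at 2000/well and grown 16–24 h.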
RXFP1 agonist: activates the human relaxin receptor RXFP1. Potency, µM (series often up to 57.5 µM), for inactives: top-dose activation, hits mostly activators. 0.3% of 370,000 active. HEK293T-RXFP1 cAMP TR-FRET, 30 min; response scale: percent of porcine relaxin response, buffer zero; active = well fitted activation curve with a large enough effect; inconclusive = small, poorly fitted or top-dose-only effect; note: potency is the fitted concentration of half-maximal effect; % is set by controls: 0 for no effect and ±100 for the full control effect; nearly all actives have a fitted effect of over 60% in size
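HEK293 cells stably expressing RXFP1, treated 30 min at 37C with compounds plus PDE4 inhibitor Ro 20174; cAMP measured by HTRF TR-FRET. Normalized to buffer and 29 nM porcine relaxin; EC50 by Hill fit.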
* marks the source's active call; other numbers are inactive results; ! = not active in a repeat; [ ] = dose if it differs, or a comment.

How did O=C(O)CNS(=O)(=O)c1ccc2c(c1)C(=O)c1cc(S(=O)(=O)NCC(=O)O)ccc1-2 do in these assays?
gsp agonist: 13µM*; RXFP1 antag: 2; gsp antagonist: 3%; RXFP1 agonist: 28%

What do the screens show for `COc1ccc(-c2nc(C(=O)NCC3CCCO3)cc3c2[nH]c2ccccc23)cc1` (configuration not stated)?
gsp antagonist: 28µM*; RXFP1 agonist: 4%

What do the screens show for `O=[n+]1c2c(n([O-])c3cc(F)c(N4CCCC4)cc31)CCCC2`?
gsp agonist: 24%; RXFP1 antag: 4; gsp antagonist: 2%; RXFP1 agonist: 2%

Results for O=C(CN1C(=O)c2cccc3cccc(c23)C1=O)NCCCO ?
gsp agonist: 14µM*; RXFP1 antag: 8; gsp antagonist: 2%; RXFP1 agonist: 7%

What do the screens show for `COc1ccc(OCCN2C(=O)c3ccccc3C2=O)c([N+](=O)[O-])c1`?
gsp agonist: 10µM*; RXFP1 antag: 4; gsp antagonist: -7%; RXFP1 agonist: -3%

How did CCN(C(=O)CCS(=O)(=O)c1cc2[nH]c(=O)c(=O)[nH]c2cc1C)c1ccccc1 do in these assays?
RXFP1 antag: -6; RXFP1 agonist: 4%

What do the screens show for `CCOC(=O)c1ccc(NC(=O)c2sc3nc(N4CCOCC4)c4c(c3c2N)CCCC4)cc1`?
gsp agonist: 18µM*; RXFP1 antag: 28; gsp antagonist: -2%; RXFP1 agonist: 9%

What do the screens show for `O=C(NCCc1ccccc1Cl)c1ccc2c(=O)n(-c3ccccc3)c(=O)[nH]c2c1`?
RXFP1 antag: -21; RXFP1 agonist: -3%

Results for O=C(CNC(=O)c1ccccc1Br)N/N=C/c1ccccc1O ?
gsp agonist: -17%[15.4 µM]; RXFP1 antag: 8; gsp antagonist: -20%; RXFP1 agonist: 0%

What do the screens show for `CCc1nonc1NC(=O)c1oc2ccc(Br)cc2c1C`?
gsp agonist: -22%; RXFP1 antag: -14; gsp antagonist: 10%; RXFP1 agonist: 25µM*!

What do the screens show for `Cc1[nH]c2ccc(C(=O)N3CCN(c4ccccc4F)CC3)cc2c1C`?
RXFP1 antag: -23; RXFP1 agonist: 1%

Results for Cc1ccc(-n2c(=O)c3ccccc3n(CC(=O)Nc3cccc(C(F)(F)F)c3)c2=O)cc1 ?
RXFP1 agonist: 7%

How did COc1cc(/C=C2\SC(=S)NC2=O)ccc1OS(=O)(=O)c1ccccc1 do in these assays?
RXFP1 agonist: -4%

How did COc1ccc(C(=O)CCC(=O)N2CCN(c3cccc(Cl)c3)CC2)cc1 do in these assays?
gsp agonist: inconclusive; RXFP1 antag: -12; gsp antagonist: 35µM*; RXFP1 agonist: 1%

What do the screens show for `C=C1CC(Cn2cc(Br)c(=O)[nH]c2=O)(c2ccc(-c3ccccc3)cc2)OC1=O` (configuration not stated)?
gsp agonist: 13%; RXFP1 antag: -90*; gsp antagonist: 7%

How did O=C(Cc1ccc(Br)c2ccccc12)N/N=C/c1ccccn1 do in these assays?
gsp agonist: -15%[15.4 µM]; RXFP1 antag: inconclusive; gsp antagonist: 25µM*; RXFP1 agonist: -2%

How did Clc1ccccc1C(c1ccccc1)(c1ccccc1)n1ccnc1 do in these assays?
RXFP1 antag: -94*; gsp antagonist: inconclusive; RXFP1 agonist: 1%

How did O=C(CSCc1cnn(-c2ccccc2)c1-n1cccc1)Nc1ccc(F)cc1F do in these assays?
RXFP1 antag: -8; RXFP1 agonist: 0%

What do the screens show for `COc1cc2ncc3c(-c4ccc(C)cc4)nn(-c4ccc(F)cc4F)c3c2cc1OC`?
RXFP1 antag: -8; RXFP1 agonist: 2%

What do the screens show for `COCCCNC(=O)Cn1c(=O)nc(-c2ccccc2)c2ccccc21`?
RXFP1 antag: 17; RXFP1 agonist: 3%
